Values without a mark were called inactive. For some of these results: Entries with a potency or affinity are not part of this list. Calls of active or inactive are those of the source. Unless noted, the rule behind the calls is not given here.

Growth inhibition, inhibition and outcome data for 20 molecules are collected here from PubChem BioAssay.

Experiment [1] in a line: antimalarial activity against Dd2 strain (AID 2302;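 active = growth inhibition above 50% at the single 2 µM test dose, taken to imply half-maximal potency below 2 µM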;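 note: 0% = DMSO untreated growth and 100% = chloroquine plus artemisinin killed control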). Particulars: P. falciparum Dd2 in RBCs, LDH growth readout, 72 h; at 2 µM; hits give high values.
Experiment [2] can be described thus: human hepatoma cell viability loss – ATP luminescence, cytotoxicity control for P. falciparum antimalarial project, primary screen (AID 2303;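 active = inhibition above 50%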;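 note: 0% = DMSO wells and 100% = digitonin-killed cells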). Particulars: HepG2 viability, 24-48 h, at 10 µM, hits give high values.
Experiment [3] concerns the target L-lactate dehydrogenase (Plasmodium falciparum (isolate CDC / Honduras)) (UniProt Q27743). Nature of the experiment: PfLDH activity inhibition – cell lysate, 3D7 strain, counter-screen for P. falciparum growth inhibition project (AID 2304).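 Note: 0% = vehicle and 100% = reference inhibitor.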 Particulars: P. falciparum 3D7 crude extract, LDH APAD/NBT absorbance; at 2 µM; hits give high values. Background: The purpose of a counterscreen is to sort out artefacts and off-target activity.

Experiment [4] is described as follows: inhibition of 3D7 malaria parasite growth – strain 3D7 (AID 2306).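 Note: 0% = DMSO wells and 100% = chloroquine plus artemisinin control wells.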 The conditions noted are these: P. falciparum 3D7 erythrocytic growth, LDH absorbance, 72 h; at 2 µM; hits give high values.
In experiment [5] the target is Calcium-dependent protein kinase 1 (Plasmodium falciparum (isolate 3D7)) (UniProt P62344). Nature of the experiment: PfCDPK1 kinase inhibitors, biochemical, TCAMS library (AID 1159585; cut-off not given, nearly all actives have IC50 up to about 0.98 µM;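 note: inhibitors leave more ATP so luminescence rises with inhibition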). Particulars: recombinant PfCDPK1, Kinase-Glo ATP depletion luminescence. (In Kinase-Glo more light means more ATP remaining.)
Experiment [6] deals with Plasmodium falciparum protein kinase 6 (PK6, PF3D7_1337100) (UniProt Q8IDW1). Nature of the experiment: PfPK6 kinase inhibitors, biochemical, TCAMS library (AID 1159586). Particulars: recombinant PfPK6, Kinase-Glo ATP depletion luminescence.
For experiment [7], the target named is Protein kinase 7 (PK7), Plasmodium falciparum 3D7 (PF3D7_0213400) (UniProt Q7YTF7). The experiment is described as follows: inhibition of Plasmodium PK7 catalytic activity – biochemical, TCAMS antimalarial set, Kinase-Glo luminescence (AID 1159587). Particulars: recombinant PfPK7, Kinase-Glo ATP depletion luminescence.
For experiment [8], the target named is Calcium-dependent protein kinase 4 (Plasmodium falciparum (isolate 3D7)) (UniProt Q8IBS5). Nature of the experiment: PfCDPK4 kinase inhibitors, biochemical, TCAMS library (AID 1159588; cut-off not given, nearly all actives have IC50 up to about 0.91 µM). Particulars: recombinant PfCDPK4, Kinase-Glo ATP depletion luminescence.
Calcium-dependent protein kinase 4 (Plasmodium falciparum (isolate 3D7)), sequence (Q8IBS5 whole entry, looked up): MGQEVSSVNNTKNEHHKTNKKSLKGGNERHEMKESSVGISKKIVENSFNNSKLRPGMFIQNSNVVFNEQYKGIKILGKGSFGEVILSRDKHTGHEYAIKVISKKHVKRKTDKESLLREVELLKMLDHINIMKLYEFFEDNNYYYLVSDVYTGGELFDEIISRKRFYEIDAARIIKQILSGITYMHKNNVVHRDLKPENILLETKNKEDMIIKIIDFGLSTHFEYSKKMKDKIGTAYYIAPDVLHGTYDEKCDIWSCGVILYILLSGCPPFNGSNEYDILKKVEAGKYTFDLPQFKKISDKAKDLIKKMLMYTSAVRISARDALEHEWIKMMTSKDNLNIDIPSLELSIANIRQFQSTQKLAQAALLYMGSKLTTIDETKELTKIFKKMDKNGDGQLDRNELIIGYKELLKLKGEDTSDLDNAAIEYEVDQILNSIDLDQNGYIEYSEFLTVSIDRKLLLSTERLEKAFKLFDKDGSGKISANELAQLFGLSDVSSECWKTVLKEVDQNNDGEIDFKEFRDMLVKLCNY

L-lactate dehydrogenase (Plasmodium falciparum (isolate CDC / Honduras)), sequence (Q27743 whole entry, looked up): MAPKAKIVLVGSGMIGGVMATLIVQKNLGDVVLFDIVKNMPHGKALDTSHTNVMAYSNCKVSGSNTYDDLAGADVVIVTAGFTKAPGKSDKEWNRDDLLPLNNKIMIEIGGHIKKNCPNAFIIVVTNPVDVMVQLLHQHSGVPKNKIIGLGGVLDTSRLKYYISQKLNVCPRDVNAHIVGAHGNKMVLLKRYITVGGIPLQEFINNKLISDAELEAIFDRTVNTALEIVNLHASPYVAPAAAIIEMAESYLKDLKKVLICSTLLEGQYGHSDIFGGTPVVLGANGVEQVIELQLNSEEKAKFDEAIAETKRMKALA
Protein kinase 7 (PK7), Plasmodium falciparum 3D7 (PF3D7_0213400), sequence (Q7YTF7 1-343): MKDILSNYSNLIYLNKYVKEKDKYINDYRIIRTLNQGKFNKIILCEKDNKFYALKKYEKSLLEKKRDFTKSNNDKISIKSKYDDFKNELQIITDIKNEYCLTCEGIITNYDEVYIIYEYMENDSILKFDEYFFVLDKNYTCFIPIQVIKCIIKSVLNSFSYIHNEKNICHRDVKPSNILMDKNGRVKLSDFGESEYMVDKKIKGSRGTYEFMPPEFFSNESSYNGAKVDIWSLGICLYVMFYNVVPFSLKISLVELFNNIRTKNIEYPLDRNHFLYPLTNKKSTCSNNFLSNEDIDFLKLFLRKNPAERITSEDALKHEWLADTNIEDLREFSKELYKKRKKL
Calcium-dependent protein kinase 1 (Plasmodium falciparum (isolate 3D7)), sequence (P62344 whole entry, looked up): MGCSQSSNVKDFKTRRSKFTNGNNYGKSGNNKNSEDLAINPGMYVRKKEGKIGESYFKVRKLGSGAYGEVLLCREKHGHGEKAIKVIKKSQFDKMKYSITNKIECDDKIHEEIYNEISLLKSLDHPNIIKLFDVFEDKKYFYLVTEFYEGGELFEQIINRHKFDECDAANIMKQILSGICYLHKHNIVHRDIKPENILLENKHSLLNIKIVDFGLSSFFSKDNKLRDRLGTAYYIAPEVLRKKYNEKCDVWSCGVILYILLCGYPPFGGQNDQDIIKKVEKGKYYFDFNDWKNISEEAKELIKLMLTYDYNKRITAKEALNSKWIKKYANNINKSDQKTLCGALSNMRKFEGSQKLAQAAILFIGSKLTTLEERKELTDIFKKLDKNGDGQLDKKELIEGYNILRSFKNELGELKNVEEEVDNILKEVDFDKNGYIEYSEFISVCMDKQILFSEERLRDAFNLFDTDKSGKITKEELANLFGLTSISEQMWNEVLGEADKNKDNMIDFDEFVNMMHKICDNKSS
Plasmodium falciparum protein kinase 6 (PK6, PF3D7_1337100), sequence (Q8IDW1 1-305): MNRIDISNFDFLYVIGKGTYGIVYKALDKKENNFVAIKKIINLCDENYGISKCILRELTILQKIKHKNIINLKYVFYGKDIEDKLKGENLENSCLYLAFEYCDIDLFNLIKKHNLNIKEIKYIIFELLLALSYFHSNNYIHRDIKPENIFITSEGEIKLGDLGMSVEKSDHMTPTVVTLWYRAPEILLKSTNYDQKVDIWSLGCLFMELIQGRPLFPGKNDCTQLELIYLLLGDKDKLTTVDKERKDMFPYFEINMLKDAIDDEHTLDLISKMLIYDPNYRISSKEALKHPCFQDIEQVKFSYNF

As a reminder, the inhibition is the drop in the measured response relative to a control, in per cent. Take `CN(/N=C/C=C/c1ccc(Cl)cc1)c1nc(NCCc2ccc(O)cc2)nc(N2CCNCC2)n1`: the growth inhibition in experiment [1] was 69% (active); in experiment [4] it was 92% (active). The figures for the inhibition in experiment [2] and in experiment [3] were 14% and 1%, respectively. The result in experiment [5], in experiment [6], in experiment [7] and in experiment [8] was inactive.
Turning to `CC(=O)Nc1ccc(CN2CCC(NC(=O)c3ccc(-c4ccc(N(C)C)cc4)s3)CC2)cc1`, the growth inhibition in experiment [1] is 57% (active); in experiment [4], 100% (active). The inhibition was 20% in experiment [2] and -1% in experiment [3]. For the same molecule, the result in experiment [5], in experiment [6], in experiment [7] and in experiment [8] was inactive.
For the molecule `CC(C)(C)OC(=O)NCc1ccc(Nc2nnc(-c3ccc(OCC(=O)NC[C@@H]4CC[C@H]5C[C@@H]4C5(C)C)c([N+](=O)[O-])c3)o2)cc1`, the growth inhibition is 52% (active) in experiment [1] and 94% (active) in experiment [4]. In addition, the inhibition is 29% in experiment [2] and -3% in experiment [3]. Besides, the result in experiment [5], in experiment [6], in experiment [7] and in experiment [8] was inactive.
For `Nc1ccc(-c2nc3ccc(Cc4ccc5nc(-c6ccc(N)cc6)[nH]c5c4)cc3[nH]2)cc1`, the growth inhibition in experiment [1] is 96% (active); in experiment [4], 100% (active). For the same molecule, the inhibition in experiment [2] was 47%; in experiment [3], 2%. The result in experiment [5], in experiment [6], in experiment [7] and in experiment [8] was inactive.
Turning to `CC[C@H]1CN(C/C=C/c2ccc(OC)cc2)CC[C@H]1CCCc1ccnc2ccc(O)cc12`, the growth inhibition in experiment [1] is 72% (active); in experiment [4], 99% (active). The inhibition in experiment [2] is 24%; in experiment [3], 1%. Besides, the result in experiment [5], in experiment [6], in experiment [7] and in experiment [8] was inactive.
For the molecule `CCOc1cc(C(=O)NCCN(CC)c2cccc(C)c2)ccc1-c1nc2ccc(Cl)cc2[nH]1`, the figures for the growth inhibition in experiment [1] and in experiment [4] were 80% (active) and 102% (active), respectively. Moreover, the inhibition in experiment [2] was -1%; in experiment [3] it was 0%. Further, the outcome in experiment [5], in experiment [6], in experiment [7] and in experiment [8] was inactive.
On to `Cc1cccc2[nH]c(-c3ccc(-c4cccc(CNCc5ccc(CN)cc5)c4)s3)nc12`, for which the growth inhibition was 48% in experiment [1] and 99% (active) in experiment [4]. Besides, the inhibition in experiment [2] was 11%; in experiment [3], -2%. Besides, the result in experiment [5], in experiment [6], in experiment [7] and in experiment [8] was inactive.
For `COc1cc(NC(=O)N2CCOC(CCN3CCC4(CCc5ccccc54)CC3)(c3ccc(Cl)c(Cl)c3)C2)cc(OC)c1` (stereo not given), the figures for the growth inhibition in experiment [1] and in experiment [4] were 50% (active) and 87% (active), respectively. Further, the inhibition in experiment [2] is 29%; in experiment [3], 3%. In addition, the result in experiment [5], in experiment [6], in experiment [7] and in experiment [8] was inactive.
For `CCCCOc1ccc(/C=C/c2ccc(-c3c(C)[nH]c(C)c(Cl)c3=O)s2)cc1`, the growth inhibition is 96% (active) in experiment [1] and 97% (active) in experiment [4]. Moreover, the inhibition is -4% in experiment [2] and -2% in experiment [3]. Moreover, the outcome in experiment [5], in experiment [6], in experiment [7] and in experiment [8] was inactive.
As for `COc1cccc(-c2nn(C)c3sc(C(=O)NCCN4CCN(c5ccccc5F)CC4)cc23)c1`, the growth inhibition in experiment [1] was 40%; in experiment [4], 85% (active). In addition, the inhibition was 9% in experiment [2] and -5% in experiment [3]. For the same molecule, the outcome in experiment [5], in experiment [6], in experiment [7] and in experiment [8] was inactive.
With `Cc1ccccc1C1CCN(C2CCC(NC(=O)/C=C/c3ccc4c(c3)OC(F)(F)O4)CC2)CC1` (stereo not given), the growth inhibition was 39% in experiment [1] and 100% (active) in experiment [4]. Also, the results for the inhibition in experiment [2] and in experiment [3] were 75% (active) and 2%, respectively. The outcome in experiment [5], in experiment [6], in experiment [7] and in experiment [8] was inactive.
With `CCCN1CCN(CCCCNc2c3ccccc3nc3ccccc23)CC1`, the values for the growth inhibition in experiment [1] and in experiment [4] were 0% and 100% (active), respectively. Also, the inhibition is 34% in experiment [2] and -8% in experiment [3]. The result in experiment [5], in experiment [6], in experiment [7] and in experiment [8] was inactive.
On to `CN(C)c1ccc(CN2CCC(CNC(=O)c3cc(-c4cccc(C(F)(F)F)c4)cs3)C2)cc1` (stereo not given), for which the results for the growth inhibition in experiment [1] and in experiment [4] were 34% and 96% (active), respectively. Further, the inhibition in experiment [2] is 39%; in experiment [3] it was 0%. Further, the result in experiment [5], in experiment [6], in experiment [7] and in experiment [8] was inactive.
As for `CCN(CC)S(=O)(=O)c1ccc(CCOCCCCCNCC(O)c2cc(Cl)c(N)c(Cl)c2)s1` (stereo not given), the growth inhibition in experiment [1] was 80% (active); in experiment [4], 96% (active). Further, the inhibition in experiment [2] is 35%; in experiment [3], -10%. Also, the outcome in experiment [5], in experiment [6], in experiment [7] and in experiment [8] was inactive.
In the case of `COc1ccc(C2CC(c3cccs3)=NN2C(=O)c2ccccc2)cc1OC` (stereo not given), the figures for the growth inhibition in experiment [1] and in experiment [4] were 83% (active) and 99% (active), respectively. The inhibition in experiment [2] and in experiment [3] was 5% throughout. The outcome in experiment [5], in experiment [6], in experiment [7] and in experiment [8] was inactive.
For `O=C(Nc1ccc(Cl)cc1)c1cc(Cl)ccc1NC(=O)C1CCc2ccccc2O1` (stereo not given), the growth inhibition is 63% (active) in experiment [1] and 98% (active) in experiment [4]. Further, the values for the inhibition in experiment [2] and in experiment [3] were 1% and -1%, respectively. Also, the outcome in experiment [5], in experiment [6], in experiment [7] and in experiment [8] was inactive.
For `N=c1sc2ccccc2n1CC(O)c1ccc(Cl)c(Cl)c1` (stereo not given), the growth inhibition in experiment [1] was 74% (active); in experiment [4], 99% (active). Besides, the inhibition in experiment [2] is 4%; in experiment [3] it was -2%. In addition, the result in experiment [5], in experiment [6], in experiment [7] and in experiment [8] was inactive.
Turning to `CC(=NN=C(N)N)c1ccc2c(ccc3ccccc32)c1`, the results for the growth inhibition in experiment [1] and in experiment [4] were 15% and 100% (active), respectively. In addition, the inhibition is 47% in experiment [2] and 8% in experiment [3]. Also, the result in experiment [5], in experiment [6], in experiment [7] and in experiment [8] was inactive.
Turning to `CC(C)CNC(=O)c1ccnc(-c2ccc(CNC3Cc4ccccc4C3)cc2)c1`, the results for the growth inhibition in experiment [1] and in experiment [4] were 29% and 99% (active), respectively. Besides, the inhibition is 25% in experiment [2] and -5% in experiment [3]. Moreover, the result in experiment [5], in experiment [6], in experiment [7] and in experiment [8] was inactive.
On to `O=S(=O)(Nc1cccc(F)c1CNCc1ccccn1)c1ccc(Cl)c(Cl)c1`, for which the figures for the growth inhibition in experiment [1] and in experiment [4] were 34% and 92% (active), respectively. The inhibition in experiment [2] was 45%; in experiment [3] it was -5%. The result in experiment [5], in experiment [6], in experiment [7] and in experiment [8] was inactive.
